Bioassay records as filed in PubChem BioAssay.
KCNK9 inh: KCNK9 potassium channel inhibitors, primary screen, HEK293 cells, thallium flux; Potassium channel subfamily K member 9 (Homo sapiens), Q9NPC2; FluxOR thallium flux fluorescence; stronger effect = lower value; B-score at 10 µM; 310,000 compounds, 1.2% hits;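 active = ratio B-score over 3 SD below the library mean, with starting fluorescence within 5 SD of its mean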;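 also: negative B-score means less thallium flux so channel inhibition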
TMEM16A act: TMEM16A chloride channel activators or potentiators, primary screen, cell-based, HTS; HEK293 TMEM16A/YFP-H148Q/I152L, iodide quench fluorescence; stronger effect = lower value; B-score at 10 µM; 340,000 compounds, 0.3% hits; AID 623877, 2012;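 active = fluorescence-ratio B-score plate-corrected deviation score at least 3 library SD below zero, with starting fluorescence score within 5 deviations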;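 also: channel opened by trigger with iodide after compound preincubation; score built on the fluorescence ratio of max minus min over baseline; more negative score means more quench and so TMEM16A activation or potentiation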
KCNK3 block: human KCNK3 channel inhibitors, primary screen, CHO cells, FluxOR thallium flux, B-score; B-score at 10 µM; AID 602410, 2012; FluxOR fluorescence; stronger effect = lower value; Potassium channel subfamily K member 3 (Homo sapiens), O14649; 340,000 compounds, 0.84% hits;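 active = B-score under library mean minus 4 SD, starting fluorescence ratio at most library mean plus 5 SD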;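 also: more negative B-score means stronger inhibition of thallium flux through KCNK3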
Target sequence (O14649 whole entry, looked up): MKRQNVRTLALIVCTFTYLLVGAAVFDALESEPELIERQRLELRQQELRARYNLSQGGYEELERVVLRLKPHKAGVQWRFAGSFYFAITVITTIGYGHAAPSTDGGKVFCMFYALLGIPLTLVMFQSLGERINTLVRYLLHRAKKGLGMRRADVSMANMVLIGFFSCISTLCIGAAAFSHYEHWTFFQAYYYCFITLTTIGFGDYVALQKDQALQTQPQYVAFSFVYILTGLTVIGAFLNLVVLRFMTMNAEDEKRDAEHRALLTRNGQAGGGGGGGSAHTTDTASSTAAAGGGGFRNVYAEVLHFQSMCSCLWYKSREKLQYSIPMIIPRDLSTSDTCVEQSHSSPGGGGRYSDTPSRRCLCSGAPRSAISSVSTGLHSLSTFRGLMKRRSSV
ANO1 block: TMEM16A chloride channel inhibitors, primary screen, cell-based, HTS; Anoctamin-1 (Mus musculus), Q8BHY3; HEK293 TMEM16A/YFP iodide influx fluorescence, ionomycin; normalized B-score (activity score, 25-100; higher = stronger inhibition) at 10 µM; 310,000 compounds, 1.2% hits; AID 588511, 2011;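 active = ratio plate-corrected score three or more library SD toward inhibition, starting fluorescence score within five deviations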;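 also: score derived from kinetic fluorescence span divided by baseline fluorescence per well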
Kir21 block: inhibitors of mouse Kir2.1 inward-rectifier potassium channel; Inward rectifier potassium channel 2 (Mus musculus), P35561; HEK293-Kir2.1, FluxOR thallium flux fluorescence; stronger effect = lower value; B-score at 10 µM; 310,000 compounds, 0.85% hits;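 active = fluorescence ratio B-score at or below minus 3 SD of library scores, with starting-brightness B-score within 2 SD, cut at about -4.2 in these data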;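 also: channel flux triggered by added potassium and thallium sulfate stimulus; B-score of peak minus minimum fluorescence over baseline after thallium stimulus; more negative B-score means stronger Kir2.1 block with less thallium influx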
* = called active by the depositor; i = inactive; · = no result shown. This is a sample that favours compounds with a hit; in the whole collection about 3.5% have one here.

SMILES | KCNK9 inh | TMEM16A act | KCNK3 block | ANO1 block | Kir21 block
COc1ccc(NC(=O)c2ccccc2NS(=O)(=O)c2ccc(C)cc2)c([N+](=O)[O-])c1 | i | i | i | i | -0.22
Cc1nnc(Sc2cc(NCCO)c([N+](=O)[O-])c3nonc23)s1 | i | i | i | · | -2.1
NC(CCCCc1ccccc1)c1cccc2ccccc12 (configuration not stated) | i | · | · | 25* | -11.4*
COc1ccc(NC(=O)CN2CCN(c3ccc(F)cc3)CC2)cc1Cl | i | -11.2* | i | i | -0.79
O=C(OCCCc1cc2ccccc2c(=O)o1)c1ccc2c(c1)OCO2 | · | i | i | · | ·
CCN(CCC(=O)Nc1ccc(Br)c(C)c1)Cc1ccccc1 | i | i | i | i | -5.67*
COc1cccc(CN(CC2CCCO2)S(=O)(=O)c2ccc(-n3cnnn3)c(OC)c2)c1 (configuration not stated) | i | i | i | i | 0.48
Clc1ccc(Nc2ccc(NCc3ccccc3)nn2)cc1 | i | i | i | i | -5.46*
O=C(NCC1CCCO1)C1CCN(C2CCN(C(=O)CC3CCCC3)CC2)CC1 (configuration not stated) | i | -6.61* | i | i | 0.76
Cc1ccc(NC(=O)N(Cc2cccs2)Cc2cc3cc4c(cc3[nH]c2=O)OCO4)cc1 | i | · | · | i | 0.04
C=CCCCN(Cc1ccccc1)S(=O)(=O)c1ccccc1Br | -7.71* | -6.15* | i | 25* | 0.91
COC(=O)c1[nH]c2ccc(F)cc2c1NS(=O)(=O)c1ccc(OC)cc1OC | -6.62* | i | i | i | 0.01
CC(CCc1ccccc1)NCc1cccc2ccccc12 (configuration not stated) | i | i | i | i | -9.68*
O=C(CSc1n[nH]c(-c2ccccc2O)n1)N1CCCc2ccccc21 | i | i | i | i | -0.64
CC(=O)Nc1cccc(-c2csc(Nc3cc(C)ccn3)n2)c1 | i | i | i | 25* | 2.61
CCN(Cc1ccccc1)CC(O)COC(c1ccc(OC)cc1)c1ccc(OC)cc1 (configuration not stated) | i | i | i | i | -8.82*
COCCCNC(=O)/C=C/c1ccc(Cl)cc1 | i | i | i | i | -0.07
O=C(c1ccccc1)c1ccc2ccccc2c1 | · | i | i | · | ·
Cc1cccc(-c2noc(CN(C)S(=O)(=O)c3cc(Cl)ccc3Cl)n2)c1 | -8.01* | i | i | i | -0.46
COc1ccccc1CN(C(=O)CNC(=O)c1ccco1)C(C(=O)NCC1CCCO1)c1ccc(OC)c(OC)c1 (configuration not stated) | i | i | i | i | -0.03
CN(CC(=O)NCCc1ccccc1)S(=O)(=O)c1cccs1 | i | -5.4* | i | i | 0.77
Nc1ncnc(Nc2ccccc2Cl)n1 | i | i | i | i | -1.16
C=CCNCCCCOc1ccccc1-c1ccccc1 | i | i | i | i | -5.72*
CS(=O)(=O)Nc1ccccc1C(=O)Nc1cc(Cl)cc(Cl)c1 | i | i | i | i | -0.09
c1ccc(CN2CCN(CCOCCOc3cccc4ccccc34)CC2)cc1 | i | i | i | i | -14.4*
SMILES | KCNK9 inh | TMEM16A act | KCNK3 block | ANO1 block | Kir21 block
CCCN(C(=O)c1cccc(S(=O)(=O)N2CCN(C)CC2)c1)c1c(N)n(Cc2ccccc2)c(=O)[nH]c1=O | i | i | i | i | -0.5
O=C(Nc1ccc(Cl)c(C(F)(F)F)c1)NC1CC2CCCC(C1)N2Cc1ccccc1 (configuration not stated) | i | · | · | 100* | 1.07
O=C(O)c1cc(-c2ccc(-c3c(-c4ccc5c(c4)OCO5)noc3-c3ccsc3)cc2)nc2ccccc12 | i | i | i | 100* | 1.71
CC(C)Cn1c(SCC(=O)c2ccc(Cl)s2)nnc1-c1ccco1 | i | i | i | i | -9.37*
CN(C)C(=O)c1cc(F)ccc1Sc1cc(Cl)ccc1Cl | i | i | i | i | -5.8*
Cc1cc(Nc2ccccc2)nn1C(=O)c1ccccc1 | i | i | i | 25* | 0.11
COc1ccc(-c2nn(-c3ccccc3)cc2C(=O)NC2CCCCC2C)cc1 (configuration not stated) | i | i | i | i | -0.41
COc1ccc(NC(=S)NCc2ccc(S(N)(=O)=O)cc2)cc1OC | i | i | i | i | -1.88
CCc1ccc(OCCOCC(O)CN2CCN(Cc3ccc(Cl)cc3)CC2)cc1 (configuration not stated) | i | i | i | 100* | -9.06*
COc1ccc(OC)c(NC(=O)c2[nH]c(C)c(C(C)=O)c2C)c1 | i | i | i | i | 0.98
CC1c2ccsc2CCN1S(=O)(=O)c1cccs1 (configuration not stated) | i | i | i | i | -6.25*
N#CC1=C(S)N(c2ccccc2)C2(CCCCC2)NC1=O | i | -5.04* | i | i | 3.97
CCOc1ccc(NC(=O)N2CCC(NC(=O)C(Cc3ccccc3OC)NC(C)=O)CC2)cc1 (configuration not stated) | i | i | i | i | -0.47
COC(=O)[C@@]12CCCN1[C@H](c1ccc(-c3cccc(Cl)c3)cc1)[C@H]1C(=O)N(C)C(=O)[C@H]12 | -7.13* | i | i | i | -0.98
O=C(/C=C/c1cccc(Br)c1)c1ccc2c(c1)OCO2 | -7.75* | i | i | i | 1.94
CCOC(=O)c1sc(NC(=O)c2cc(-c3ccccc3)nc3ccccc23)c(C#N)c1C | i | i | i | 100* | -3.06
N/C(=N\OS(=O)(=O)c1ccc2ccccc2c1)c1ccccn1 | · | -25.6* | i | · | ·
O=C(NCC1c2ccccc2CCN1C(=O)CN1C(=O)c2ccccc2C1=O)C1CCCCC1 (configuration not stated) | i | i | i | i | 0.15
COCCNC(=O)c1noc2c1CCc1cc(OC)ccc1-2 | i | i | i | i | 0.09
CCCCCOC(=O)CSc1n[nH]c(=O)[nH]c1=O | i | i | i | i | -0.48
O=C(NCCSCc1c(F)cccc1Cl)Nc1ccccc1 | i | i | i | i | -0.27
C=CCn1c(COc2ccccc2)nnc1SC(C)C(=O)N/N=C/c1cc(Cl)ccc1O (configuration not stated) | i | i | i | i | 0.05
CCOC(=O)c1c(NC(=O)CSc2nc3ccccc3c(=O)n2-c2ccccc2)sc(C(C)=O)c1C | i | i | i | i | 0.3
COC(=O)C1CN(S(=O)(=O)c2ccccc2)CCN1S(=O)(=O)c1ccccc1 (configuration not stated) | -7.3* | i | i | i | -1.37
COC(=O)c1cc(COc2ccc3c4c(c(=O)oc3c2)CCCC4)c(C)o1 | i | i | i | i | -0.07
Cc1cccc2nc(COc3ccc(-c4ccccc4)cc3)cn12 | i | · | · | 100* | 0.98
COCCNCC(=O)N1CCCCCC1 | i | i | i | i | -1.65
